Several values for one entry are separate records, joined by “and”; a condition that tells them apart may be missing. Identical values can stand only once.
How the values were obtained:
[1] = molecular target: High affinity nerve growth factor receptor (Homo sapiens) (UniProt P04629); conditions: at 1 µM;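 also: each value is the mean percent inhibition of TRKA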
[2] = molecular target: BDNF/NT-3 growth factors receptor (Homo sapiens) (UniProt Q16620); conditions: at 0.1 µM
[3] = molecular target: BDNF/NT-3 growth factors receptor (Homo sapiens) (UniProt Q16620); conditions: at 1 µM
[4] = molecular target: NT-3 growth factor receptor (Homo sapiens) (UniProt Q16288); conditions: at 0.1 µM
[5] = molecular target: NT-3 growth factor receptor (Homo sapiens) (UniProt Q16288); conditions: at 1 µM
[6] = molecular target: T1, Tyrosine-protein kinase TXK (Homo sapiens) (UniProt P42681); conditions: at 0.1 µM
T1 sequence (whole entry): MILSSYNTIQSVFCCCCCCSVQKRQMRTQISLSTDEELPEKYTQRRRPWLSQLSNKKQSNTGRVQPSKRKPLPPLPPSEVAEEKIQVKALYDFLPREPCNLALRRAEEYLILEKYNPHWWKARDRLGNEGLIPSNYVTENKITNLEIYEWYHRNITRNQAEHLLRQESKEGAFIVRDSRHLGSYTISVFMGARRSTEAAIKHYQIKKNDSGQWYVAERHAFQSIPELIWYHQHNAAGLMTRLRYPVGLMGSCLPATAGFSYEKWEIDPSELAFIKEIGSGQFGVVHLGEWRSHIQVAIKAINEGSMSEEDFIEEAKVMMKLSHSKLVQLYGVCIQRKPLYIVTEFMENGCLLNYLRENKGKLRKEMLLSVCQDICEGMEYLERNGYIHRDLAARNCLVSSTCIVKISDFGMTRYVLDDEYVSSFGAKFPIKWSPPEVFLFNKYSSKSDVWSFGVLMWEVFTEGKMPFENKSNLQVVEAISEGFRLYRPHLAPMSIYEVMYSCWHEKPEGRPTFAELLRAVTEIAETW

[7] = molecular target: T1, Tyrosine-protein kinase TXK (Homo sapiens); conditions: at 1 µM
[8] = molecular target: Non-receptor tyrosine-protein kinase TYK2 (Homo sapiens) (UniProt P29597); conditions: at 0.1 µM;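 also: each value is a mean of the inhibition readings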
[9] = molecular target: T2, Dual specificity protein kinase TTK (Homo sapiens) (UniProt P33981); conditions: at 1 µM;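 also: reported figures are mean TTK inhibition at 1 µM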
T2 sequence (whole entry): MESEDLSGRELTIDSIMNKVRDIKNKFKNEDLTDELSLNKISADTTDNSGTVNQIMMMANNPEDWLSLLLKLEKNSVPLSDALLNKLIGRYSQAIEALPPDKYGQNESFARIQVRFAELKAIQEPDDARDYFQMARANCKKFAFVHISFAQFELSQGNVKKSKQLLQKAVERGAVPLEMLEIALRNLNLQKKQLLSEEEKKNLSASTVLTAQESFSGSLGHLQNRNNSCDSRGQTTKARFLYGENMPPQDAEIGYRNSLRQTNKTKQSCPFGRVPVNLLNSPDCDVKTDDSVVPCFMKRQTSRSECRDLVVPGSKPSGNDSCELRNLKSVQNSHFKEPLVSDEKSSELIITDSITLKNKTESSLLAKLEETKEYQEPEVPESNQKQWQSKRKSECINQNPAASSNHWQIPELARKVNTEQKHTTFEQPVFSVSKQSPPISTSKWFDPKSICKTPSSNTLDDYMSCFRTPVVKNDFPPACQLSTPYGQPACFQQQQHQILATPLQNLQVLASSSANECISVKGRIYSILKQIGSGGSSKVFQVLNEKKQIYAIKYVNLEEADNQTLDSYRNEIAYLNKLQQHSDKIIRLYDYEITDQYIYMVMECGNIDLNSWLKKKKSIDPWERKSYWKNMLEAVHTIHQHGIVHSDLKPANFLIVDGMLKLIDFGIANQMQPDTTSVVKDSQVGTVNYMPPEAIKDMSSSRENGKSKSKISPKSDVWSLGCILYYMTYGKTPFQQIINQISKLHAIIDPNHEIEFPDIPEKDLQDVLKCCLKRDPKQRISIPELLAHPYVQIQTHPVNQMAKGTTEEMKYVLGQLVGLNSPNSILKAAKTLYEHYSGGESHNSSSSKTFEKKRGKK

[10] = molecular target: T3, Aurora kinase A (Homo sapiens) (UniProt O14965); conditions: at 0.1 µM;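 also: each reported value is a mean percent inhibition of Aurora-A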
T3 sequence (whole entry): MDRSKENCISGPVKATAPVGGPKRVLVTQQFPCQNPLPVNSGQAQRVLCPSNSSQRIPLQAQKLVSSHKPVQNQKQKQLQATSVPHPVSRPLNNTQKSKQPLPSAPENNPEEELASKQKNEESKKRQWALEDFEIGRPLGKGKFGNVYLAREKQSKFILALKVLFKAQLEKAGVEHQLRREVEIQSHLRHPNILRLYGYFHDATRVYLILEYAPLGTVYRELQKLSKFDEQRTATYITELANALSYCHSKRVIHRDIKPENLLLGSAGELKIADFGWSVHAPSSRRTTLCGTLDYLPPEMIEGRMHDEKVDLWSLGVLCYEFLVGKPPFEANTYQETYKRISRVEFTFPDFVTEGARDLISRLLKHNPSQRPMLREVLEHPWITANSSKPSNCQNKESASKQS

Chain of BDNF/NT-3 growth factors receptor (Homo sapiens) (Q16620 32-822 limits assumed): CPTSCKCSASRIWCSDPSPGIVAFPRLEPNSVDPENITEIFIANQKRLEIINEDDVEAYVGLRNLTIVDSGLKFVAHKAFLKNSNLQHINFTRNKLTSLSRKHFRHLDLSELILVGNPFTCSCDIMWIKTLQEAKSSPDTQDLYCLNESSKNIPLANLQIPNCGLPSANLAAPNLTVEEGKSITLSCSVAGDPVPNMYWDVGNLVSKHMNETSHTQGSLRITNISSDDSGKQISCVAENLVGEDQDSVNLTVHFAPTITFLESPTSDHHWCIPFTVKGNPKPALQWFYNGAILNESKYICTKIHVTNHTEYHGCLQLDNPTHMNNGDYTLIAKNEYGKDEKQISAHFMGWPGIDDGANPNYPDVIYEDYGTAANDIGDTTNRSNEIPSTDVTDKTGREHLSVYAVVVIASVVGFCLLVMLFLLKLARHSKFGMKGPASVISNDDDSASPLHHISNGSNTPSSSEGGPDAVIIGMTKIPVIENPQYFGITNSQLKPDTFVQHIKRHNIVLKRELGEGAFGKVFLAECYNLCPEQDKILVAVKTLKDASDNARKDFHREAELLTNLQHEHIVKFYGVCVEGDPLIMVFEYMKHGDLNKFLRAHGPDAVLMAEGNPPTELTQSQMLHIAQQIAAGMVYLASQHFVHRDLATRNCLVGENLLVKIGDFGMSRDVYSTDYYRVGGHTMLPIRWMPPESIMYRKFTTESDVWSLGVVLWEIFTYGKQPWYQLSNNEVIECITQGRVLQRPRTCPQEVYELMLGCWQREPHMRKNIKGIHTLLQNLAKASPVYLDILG
Chain of NT-3 growth factor receptor (Homo sapiens) (Q16288 32-839 limits assumed): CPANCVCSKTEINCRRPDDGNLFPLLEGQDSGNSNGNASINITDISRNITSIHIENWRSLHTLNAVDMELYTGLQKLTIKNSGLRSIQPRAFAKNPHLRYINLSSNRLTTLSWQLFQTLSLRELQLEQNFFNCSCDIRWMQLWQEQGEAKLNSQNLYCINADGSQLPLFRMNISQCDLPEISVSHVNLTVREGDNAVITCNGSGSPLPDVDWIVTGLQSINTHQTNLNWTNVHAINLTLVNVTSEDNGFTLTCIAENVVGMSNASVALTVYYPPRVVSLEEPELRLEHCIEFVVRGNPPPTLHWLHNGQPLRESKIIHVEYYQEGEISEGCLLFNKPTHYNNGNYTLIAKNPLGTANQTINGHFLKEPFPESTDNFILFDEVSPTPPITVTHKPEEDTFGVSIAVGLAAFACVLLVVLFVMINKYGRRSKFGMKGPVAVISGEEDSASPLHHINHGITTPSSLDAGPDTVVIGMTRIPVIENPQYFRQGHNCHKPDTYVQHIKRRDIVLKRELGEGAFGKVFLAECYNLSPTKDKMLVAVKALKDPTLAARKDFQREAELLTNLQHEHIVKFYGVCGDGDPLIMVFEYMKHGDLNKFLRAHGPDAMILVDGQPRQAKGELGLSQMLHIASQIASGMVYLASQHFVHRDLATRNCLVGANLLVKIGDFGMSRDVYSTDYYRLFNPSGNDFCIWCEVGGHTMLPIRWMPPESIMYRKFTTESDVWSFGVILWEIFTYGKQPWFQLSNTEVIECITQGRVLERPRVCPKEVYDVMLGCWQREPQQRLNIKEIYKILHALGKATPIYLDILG
Chain of High affinity nerve growth factor receptor (Homo sapiens) (P04629 33-796 limits assumed): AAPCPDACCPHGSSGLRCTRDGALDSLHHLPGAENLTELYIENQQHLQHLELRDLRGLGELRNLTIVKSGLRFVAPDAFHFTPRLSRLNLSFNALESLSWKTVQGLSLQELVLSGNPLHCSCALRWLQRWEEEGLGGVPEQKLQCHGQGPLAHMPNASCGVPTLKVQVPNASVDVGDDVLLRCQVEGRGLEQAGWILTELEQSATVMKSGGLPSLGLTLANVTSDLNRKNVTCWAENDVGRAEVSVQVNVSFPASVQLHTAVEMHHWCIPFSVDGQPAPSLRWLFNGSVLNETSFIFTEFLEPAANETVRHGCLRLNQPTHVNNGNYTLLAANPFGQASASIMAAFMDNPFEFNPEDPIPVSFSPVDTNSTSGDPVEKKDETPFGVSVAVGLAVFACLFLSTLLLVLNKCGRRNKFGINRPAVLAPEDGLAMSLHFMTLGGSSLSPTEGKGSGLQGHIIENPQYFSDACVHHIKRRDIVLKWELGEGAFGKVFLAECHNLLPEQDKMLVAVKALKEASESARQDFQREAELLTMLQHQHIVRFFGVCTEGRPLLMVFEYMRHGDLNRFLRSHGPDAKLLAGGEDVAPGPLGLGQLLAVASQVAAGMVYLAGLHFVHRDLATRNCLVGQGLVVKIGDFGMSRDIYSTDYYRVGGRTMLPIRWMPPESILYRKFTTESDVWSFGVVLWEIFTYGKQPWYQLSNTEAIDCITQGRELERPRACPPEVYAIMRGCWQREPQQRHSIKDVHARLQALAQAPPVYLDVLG
Chain of Non-receptor tyrosine-protein kinase TYK2 (Homo sapiens) (P29597 whole entry): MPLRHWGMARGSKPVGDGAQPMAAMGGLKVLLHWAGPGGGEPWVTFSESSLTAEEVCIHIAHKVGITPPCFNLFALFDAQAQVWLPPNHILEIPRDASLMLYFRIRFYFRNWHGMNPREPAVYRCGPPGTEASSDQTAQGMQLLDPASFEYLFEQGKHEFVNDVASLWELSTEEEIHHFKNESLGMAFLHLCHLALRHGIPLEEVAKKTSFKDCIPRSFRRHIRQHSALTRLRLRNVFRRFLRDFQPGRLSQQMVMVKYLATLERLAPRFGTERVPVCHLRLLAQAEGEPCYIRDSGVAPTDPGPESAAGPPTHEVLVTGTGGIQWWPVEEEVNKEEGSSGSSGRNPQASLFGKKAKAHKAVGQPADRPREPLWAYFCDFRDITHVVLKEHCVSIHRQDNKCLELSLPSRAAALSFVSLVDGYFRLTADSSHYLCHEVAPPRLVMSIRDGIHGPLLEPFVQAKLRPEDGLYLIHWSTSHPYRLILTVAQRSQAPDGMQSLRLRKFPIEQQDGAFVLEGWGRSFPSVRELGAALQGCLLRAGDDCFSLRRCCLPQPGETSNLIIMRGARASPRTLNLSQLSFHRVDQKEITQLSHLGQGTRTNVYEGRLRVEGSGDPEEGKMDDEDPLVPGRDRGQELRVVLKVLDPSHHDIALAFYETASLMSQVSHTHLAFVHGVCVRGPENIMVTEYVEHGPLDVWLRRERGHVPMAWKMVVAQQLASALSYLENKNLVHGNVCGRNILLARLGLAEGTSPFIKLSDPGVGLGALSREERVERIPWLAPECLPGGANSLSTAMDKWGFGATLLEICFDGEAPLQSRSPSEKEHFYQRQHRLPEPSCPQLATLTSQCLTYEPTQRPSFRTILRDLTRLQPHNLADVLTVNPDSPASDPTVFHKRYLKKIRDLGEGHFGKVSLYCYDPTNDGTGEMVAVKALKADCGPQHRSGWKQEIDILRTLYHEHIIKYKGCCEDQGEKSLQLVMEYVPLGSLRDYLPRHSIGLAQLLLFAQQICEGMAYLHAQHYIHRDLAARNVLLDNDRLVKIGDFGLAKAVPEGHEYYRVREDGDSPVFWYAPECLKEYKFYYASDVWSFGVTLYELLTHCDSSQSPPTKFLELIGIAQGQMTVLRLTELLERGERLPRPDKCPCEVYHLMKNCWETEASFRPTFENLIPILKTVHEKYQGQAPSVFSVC

Structure (SMILES)	inhibition [1]	inhibition [2]	inhibition [3]	inhibition [4]	inhibition [5]	inhibition [6]	inhibition [7]	inhibition [8]	inhibition [9]	inhibition [10]
Nc1nonc1-c1nc2cnccc2n1C1CC1	0.83% and 3.35%	1.21% and 3.09%	3.17% and -0.36%	2.17% and 1.89%	3.84% and 1.11%	4.13% and -0.96%	5.76% and -3.04%	-4.88% and 0.09%	5.15% and -6.34%	3.77% and -2.63%
CCN1CCC(C(=O)Nc2n[nH]c3nnc(-c4cccc(F)c4F)cc23)CC1	4.28%	0.46%	1.47%	2.09%	0.96%	-0.15%	1.19%	3.04%	2.28%	2.41%
CS(=O)(=O)CCNCc1ccoc1-c1ccc2ncnc(Nc3ccc(OCc4ccccc4)cc3)c2c1	1.88%	1.72%	4.41%	2.02%	1.74%	0.41%	1.96%	1.14%	5.58%	3.55%
COc1ccccc1-c1cc(/C=C2\C(=O)Nc3ncc(Br)cc32)cc(Br)c1O	61.7%	38.7%	89.2%	41.7%	93.9%	3.05%	6.65%	-5.9%	9.88%	13.4%
c1ccc(-c2n[nH]cc2-c2ccnc(-c3ccc(OCCn4ccnc4)cc3)c2)nc1	3.78%	0.64%	4.04%	0.02%	4.91%	0.7%	4.37%	1.04%	10.7%	1.14%
OCCCNc1nccc(-c2c(-c3ccc(F)cc3)nn3cc(C(F)(F)F)ccc23)n1	1.07%	1.2%	1.1%	2.9%	2.72%	4.77%	6.39%	-6.14%	4.7%	0.87%
COc1ccc(-c2nn3ncccc3c2-c2ccnc(Nc3ccc(F)c(F)c3)n2)cc1	3.36%	2.76%	8.32%	2.73%	4.85%	2.4%	5%	-2.09%	-0.7%	2.87%
Cc1nnc(-c2cccc(-c3ccc(C(=O)NCC4CC4)cc3)c2)o1	1.38%	2.02%	4.55%	3.7%	3.95%	2.44%	3.16%	-5.67%	0.98%	1.82%
CS(=O)(=O)CCNCc1ccc(-c2ccc3ncnc(Nc4ccc(OCc5ccccc5)cc4)c3c2)o1	2.55%	2.66%	4.99%	3.88%	5.1%	0.48%	3.39%	-1.78%	7.19%	3.51%
Nc1nccc(-c2c(-c3ccc(F)cc3)ncn2C2CCNCC2)n1	-2.46% and 2.61%	-1.2% and 0.85%	-0.92% and 0.76%	-2.82% and 1.09%	-1.78% and 1.96%	-1.02% and 1.02%	-0.81% and 3.65%	0.9% and -0.21%	-1.76% and -0.14%	-4.27% and 0.74%
CS(=O)(=O)CCNCc1ccc(-c2ccc3ncnc(Nc4ccc(OCc5cccc(C(F)(F)F)c5)cc4)c3c2)o1	7.21%	4.9%	17.5%	3%	10.1%	5.9%	5.59%	-2.56%	8.3%	3.79%
CNC(=O)c1sc(-n2cnc3cc(OC)c(OC)cc32)cc1OCc1ccccc1C(F)(F)F	4.9%	1.8%	4.02%	3.06%	6.32%	5.54%	11.5%	-2.35%	7.09%	3.14%
O=C1Nc2ccccc2/C1=C1\CCc2cc(O)ccc21	70.6%	28.6%	78%	28%	77.5%	2.88%	8.68%	-2.35%	31.4%	8.42%
N#Cc1cccc(Nc2ncc(-c3ccccc3)o2)c1	12.6%	3.16%	26.5%	4.53%	25.1%	1.62%	3.17%	-5.06%	8.8%	1.03%
COc1cc(N2CCN(C(C)C)CC2)ccc1Nc1nc(Nc2cccc3ncccc23)c2cc[nH]c2n1	1.49%	0.73%	0.22%	0.87%	0.74%	0.48%	3.98%	-4.59%	69.5%	0.64%
c1cnn2ncc(-c3ccnc(NCCCN4CCOCC4)n3)c2c1	1.75%	3.17%	1.35%	3.48%	2.63%	1.71%	-0.63%	-5.16%	8.22%	2.65%

Structure (SMILES)	inhibition [1]	inhibition [2]	inhibition [3]	inhibition [4]	inhibition [5]	inhibition [6]	inhibition [7]	inhibition [8]	inhibition [9]	inhibition [10]
CCCNc1cccc(-n2ncc3c(N/N=C/c4ccncc4)ncnc32)c1	7.34%	5.18%	33.9%	4.23%	36.8%	2.17%	8.54%	-0.85%	15.7%	9.48%
CN(c1ccc(NC(=O)NCCN2CCOCC2)cc1)c1ccnc(Nc2ccc(CS(C)(=O)=O)cc2)n1	5.98%	3.15%	8%	1.78%	11.3%	16.9%	57.7%	-6.06%	7.72%	24.5%
Cc1cc(O)cc(C)c1/C=C/c1cncc(C(N)=O)c1	1.48%	1.71%	0.87%	1.25%	0.56%	5.98%	27.9%	-2.57%	2.18%	2.32%
NS(=O)(=O)c1cccc(N/C=C2\C(=O)Nc3ccccc32)c1	16.2%	6.02%	32.9%	6.86%	32.3%	4.29%	6.83%	-2.94%	21.3%	7.85%
CCOc1ccc2c(-c3ccnc(Nc4cc(OC)cc(C(F)(F)F)c4)n3)cnn2n1	3.16%	-1.33%	3.13%	-1.23%	4.94%	0.98%	3.69%	-2.65%	8.93%	0.65%
COc1cc2c(cc1Nc1nc(Nc3cccc(F)c3C(N)=O)c3cc[nH]c3n1)N(C(=O)CN1CCN(C(C)C)CC1)CC2	0.01%	-0.13%	0.84%	-1.97%	-0.99%	7.39%	3.01%	0.12%	47.7%	0.69%
O=C(Nc1n[nH]c2nnc(-c3cccnc3)cc12)C1CC1	-0.64%	-0.74%	0.57%	-0.44%	-0.22%	0.3%	2.21%	1.8%	2.14%	0.85%
Cn1c(-c2nonc2N)nc2cnccc21	0.76%	1.23%	0.53%	2%	1.22%	4.05%	4.22%	-2.09%	8.28%	1.22%
CS(=O)(=O)Nc1ccc(-c2ccc3c(NC(=O)C4CC4)n[nH]c3c2)cc1	3.27%	2.22%	5.91%	2.1%	9.06%	2.62%	5.31%	-0.89%	11.9%	2.55%
O=C(O[C@H]1CN[C@H](C#Cc2cc3ncnc(Nc4ccc5c(ccn5Cc5cc(F)ccc5F)c4)c3s2)C1)N1CCOCC1	0.61%	1.99%	3.22%	2.18%	2.92%	3.8%	5.25%	-1.85%	9.66%	4.5%
FC(F)(F)CNc1nccc(-c2cnn3ncccc23)n1	2.2%	0.64%	-0.08%	0.73%	0.22%	-0.11%	1.8%	-4.86%	8.83%	2.68%
CC(C)c1ccc(-c2cc(-c3c[nH]nc3-c3ccccn3)ccn2)cc1	2.9%	0.33%	2.07%	0.32%	1.76%	2.1%	2.05%	0.66%	11.3%	1.03%
COc1ccc2ncn(-c3cc(O[C@H](C)c4ccccc4C(F)(F)F)c(C(N)=O)s3)c2c1	2.53%	-0.31%	4.65%	0.4%	5.65%	1.46%	2.56%	0.28%	5.58%	-0.03%
N#Cc1ccc2c(-c3ccnc(NC4CC4)n3)c(-c3ccc(F)cc3)nn2c1	-2.02%	0.12%	0.68%	-1.35%	-1.48%	0.94%	12.3%	0.53%	3.53%	0.84%
CN1CCC(n2cnc(-c3ccc(F)cc3)c2-c2ccnc(NCCO)n2)CC1	2.02%	2.35%	6.67%	4.76%	5.91%	2.5%	2.52%	-3.21%	2.05%	1.7%
